Vaccinia Venus: inhibitors of vaccinia virus (Venus reporter); Vaccinia virus Venus reporter expression, fluorescence; Potency, µM (series often up to 36.5 µM), for inactives: at the top dose activity change, negative = inhibition, most hits filed as inhibitors; 0.46% of 330,000 active; calls by dose curve; tested in A549 cells; note: nearly all actives have a fitted effect of over 30% in size
Lassa entry inh: inhibitors of Lassa virus binding or cell entry; Lassa virus pseudotype entry inhibition, cell reporter; Potency, µM (doses to about 37.9 µM), inactives show at the top dose activity change, negative = inhibition, hits mostly inhibitors; 1.2% of 300,000 active; calls by dose curve; tested in HEK293 cells; note: nearly all actives have a fitted effect of over 50% in size
FMDV antiviral: foot and mouth disease virus antiviral activity. 1.2% of 410,000 active. FMDV antiviral cell-based qHTS. Potency, µM (top dose mostly 57.9 µM), for the others: top-dose activity change, negative = inhibition, most hits filed as inhibitors; calls by dose curve; tested in HEK293T cells; note: read-out not given here; nearly all actives have a fitted effect of over 45% in size
HCV inhibitor: blocks hepatitis C virus | Huh7.5.1 HCVcc-Cre infection, luciferase reporter, 44 h | Potency, µM (highest dose often 41.8 µM), for inactives: top-dose activity change, negative = inhibition, hits mostly inhibitors | 3.4% of 340,000 active | AID 651820; active = well fitted inhibition curve with a large enough effect; inconclusive = small, poorly fitted or top-dose-only effect, or another doubt; inactive = no such curve, though single readings can be large or run the other way
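After 44 h co-culture of compound, cells and HCVcc-Cre (~0.5 moi), substrate is added for 15 min at room temperature and luciferase measured over 15 sec. Cells were seeded at 1,000/well and pre-cultured 4 h.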
MARV entry inh: Marburg virus entry inhibition | Marburg virus pseudotyped entry inhibition, cell reporter | AID 540276 | Potency, µM (titrated, usually from 37.8 µM), for the others: at the top dose activity change, negative = inhibition, most hits filed as inhibitors | 1.8% of 300,000 active; calls by dose curve; tested in HEK293 cells
Vaccinia mCherry: inhibitors of vaccinia virus infection (mCherry reporter signal); Vaccinia virus mCherry reporter infection, fluorescence; Potency, µM (series often up to 36.5 µM), without a hit: at the highest dose activity change, negative = inhibition, actives largely listed as inhibitors; 0.63% of 310,000 active; AID 720579; calls by dose curve; tested in A549 cells; note: nearly all actives have a fitted effect of over 35% in size
* = called active by the depositor; i = inactive; ? = inconclusive; . = no result shown; ! = a repeat was not active; [ ] = dose if it differs, or a comment. In the library only some 5.3% were active in any assay of this set; here they are far more common. % is set by controls: 0 for no effect and ±100 for the full control effect; potency is the fitted concentration of half-maximal effect.

SMILES	Vaccinia Venus	Lassa entry inh	FMDV antiviral	HCV inhibitor	MARV entry inh	Vaccinia mCherry
CCSC1=C(C#N)C(c2cccs2)C(C(=O)OC)=C(C)N1 (centres undefined)	-18%	?	-24%	-15%	26%	-16%
COc1ccc(C(=O)Nc2ccc3[nH]ccc3c2)cc1	-25%	1.4µM*	8.9µM*	?	?	?
COc1cc(/C=C/C=C2/CC/C(=C/C=C/c3ccc(O)c(OC)c3)C2=O)ccc1O	56%	?	?	?	?	i
CCOc1nc(-c2ccccc2)ccc1-c1noc(-c2ccc(C)cc2)n1	5%	-2%[46.1 µM]	-8%	.	19%[46.1 µM]	-4%
CCNc1ncc2nc(-c3ccc(Cl)cc3)c(=O)n(Cc3cccs3)c2n1	.	.	8%	.	.	.
Cn1cccc1C(=O)Nc1nc(-c2ccccn2)cs1	.	?	-16%	14µM*	?	.
COc1ccc(NC(=O)c2cc(-c3ccccn3)nc3ccccc23)cc1S(=O)(=O)N(C)C	-13%	?	?	?	16µM*	-1%
O=C(NCCc1cccc(Cl)c1)c1ccc(OC2CCN(Cc3ccccn3)CC2)cc1	.	.	28µM*	?	.	.
COc1ccc(-c2coc3c(C(=O)Nc4cccnc4)cccc23)c(C)c1	-22%	.	20µM*	.	.	9%
COc1ccc(N2CC(NC(=O)/C=C\c3ccc4c(c3)OCO4)CC2=O)cc1 (centres undefined)	-9%	2%[46.1 µM]	-20%	.	.	-10%
CCc1ccc(C(=O)Nc2nc(C)cs2)s1	-18%	1.3µM*	?	11%	?	-18%
CC(=O)Nc1cccc(-c2cnc(N)c(C(=O)c3cccnc3)n2)c1	10µM*	.	-4%	11µM*	.	13µM*
COCCNC(=S)N1CCN(c2nc(-c3cccc(OC)c3)cs2)CC1	-10%	1%[46.1 µM]	-1%	13µM*	?	?
COc1ccc(-c2cc(-c3cc(C)ccc3O)[nH]n2)cc1	?	?	14%	3.5µM*	?	8.9µM*
COC(=O)c1c(NC(=O)c2ccc(C(=O)c3ccccc3)cc2)sc2c1CC(C)(C)NC2(C)C	?	.	-13%	.	.	-25%
CCC1CCCCN1C(=O)C(=O)c1cn(CC(=O)N(CC)CC)c2ccccc12 (centres undefined)	0%	24%[46.1 µM]	-4%	5%	1%[46.1 µM]	i
COc1ccccc1C(=O)Nc1ccc(C(=O)OCc2cc(=O)n3nc(C)sc3n2)cc1	?	22%[46.1 µM]	16µM*	.	.	?
CSc1cccc(NC(=S)N2CCCN(Cc3cccc(Cl)c3)C2)c1	-17%	?	-4%	?	4.5µM*	-7%
Cc1oc(-c2ccc(Cl)cc2)nc1CS(=O)CC(=O)NC1CCCCC1 (centres undefined)	.	.	42%	20%	.	.
COc1cc(OC)c(NC(=O)c2nn(-c3ccc(C)cc3)c(=O)c3c2c2ccccc2n3C)cc1Cl	6%	8%[46.1 µM]	-3%	.	5%[46.1 µM]	8%
O=C(OCc1cc(=O)n2nc(C3CC3)sc2n1)c1ccc(NC(=O)c2ccccc2Cl)cc1	-6%	?	20µM*	.	.	?
Cc1cc(C(=O)OCC(=O)Nc2ccccc2C(F)(F)F)on1	-10%	20%	-5%	15%	4%	-15%
CC1(C)O[C@@H](C(O)(c2cc(C(F)(F)F)cc(C(F)(F)F)c2)c2cc(C(F)(F)F)cc(C(F)(F)F)c2)[C@H](C(O)(c2cc(C(F)(F)F)cc(C(F)(F)F)c2)c2cc(C(F)(F)F)cc(C(F)(F)F)c2)O1	.	.	.	.	-9%[14.2 µM]	.
CC(C)(C)c1ccc(C(=O)Nc2cccc3c(=O)[nH][nH]c(=O)c23)cc1	-14%	7.1µM*	4.5µM*	?	?	-22%
CCOC(=O)N1C(=O)[C@@](c2ccc(Cl)cc2)(C(C)C)N1C(=O)OCC	13µM*	.	?	53%	.	?
COc1ccccc1-c1cc(C(F)(F)F)nc(S(C)(=O)=O)n1	.	?	32µM*	?	?	.
CC(C)CC(=O)NC(NC(=S)Nc1cccc2cccnc12)C(Cl)(Cl)Cl (centres undefined)	?	?	-9%	?	14µM*	.
COc1cccc(CCN2CCC(CNS(=O)(=O)c3cc(-c4cc(C)no4)ccc3OC)CC2)c1	.	.	?	7.9µM*	.	.
COc1cccc(NC(=O)c2cc(Cl)nnc2Cl)c1	?	?	-15%	?	?	6.3µM*
OC[C@@H]1CN(Cc2ccc(-c3ccccc3)cc2)C[C@H](n2cnc3c(NCc4ccncc4)ncnc32)O1	?	.	-4%	.	.	10µM*

Compound activity deposited in PubChem by National Center for Advancing Translational Sciences (NCATS).
